In PMC7862700, “An all-to-all approach to the identification of sequence-specific readers for epigenetic DNA modifications on cytosine”:

How the values were obtained:
Test in all cases: DAPPL (digital affinity profiling via proximity ligation, sequencing); 10 mM Tris-HCl pH 7.5, 50 mM NaCl, 1 mM DTT, 4% glycerol, room temperature, 30 min; GST-TFs on glutathione beads, 16-mer random dsDNA library, 0.1% formaldehyde crosslink after washing; high values mean tight binding
FEV = target: T1, FEV (Homo sapiens, UniProt Q99581 1-238); conditions: protein: recombinant; tags: N-terminal GST; dsDNA, one strand shown
T1 sequence: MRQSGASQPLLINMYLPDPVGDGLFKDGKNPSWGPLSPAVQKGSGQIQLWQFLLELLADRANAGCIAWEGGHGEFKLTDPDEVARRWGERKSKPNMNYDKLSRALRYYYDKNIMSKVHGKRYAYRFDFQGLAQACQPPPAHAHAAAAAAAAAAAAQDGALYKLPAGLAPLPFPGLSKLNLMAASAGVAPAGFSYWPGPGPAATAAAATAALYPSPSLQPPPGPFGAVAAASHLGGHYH
Outline: (§1)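 The binding signal reported is, for every hexamer, its read frequency for a factor over its read frequency for the tag-only sample. Reads came from pools of yeast-expressed, GST-fused human transcription factors on glutathione beads, barcoded with DNA and mixed with that sample, which were incubated with 200 nmole of a random double-stranded 16-mer DNA library in Tris/NaCl/DTT/glycerol buffer at room temperature for 30 min. After washing, the pools were crosslinked with 0.1% formaldehyde, proximity-ligated with BsaI/T4 ligase for 1 h at 37 °C, PCR-amplified and sequenced on an Illumina NextSeq500.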

ETV5 = ETV5 (Homo sapiens, UniProt P41161 1-510); conditions: protein: recombinant; tags: N-terminal GST; dsDNA, one strand shown
Outline: as §1

HSF1 = HSF1 (Homo sapiens, UniProt Q00613 1-529); conditions: protein: recombinant; tags: N-terminal GST; chain copies: 3; dsDNA, one strand shown
Outline: as §1

SPIC = target: T2, SPIC (Homo sapiens, UniProt Q8N5J4 1-248); conditions: protein: recombinant; tags: N-terminal GST; dsDNA, one strand shown
T2 sequence: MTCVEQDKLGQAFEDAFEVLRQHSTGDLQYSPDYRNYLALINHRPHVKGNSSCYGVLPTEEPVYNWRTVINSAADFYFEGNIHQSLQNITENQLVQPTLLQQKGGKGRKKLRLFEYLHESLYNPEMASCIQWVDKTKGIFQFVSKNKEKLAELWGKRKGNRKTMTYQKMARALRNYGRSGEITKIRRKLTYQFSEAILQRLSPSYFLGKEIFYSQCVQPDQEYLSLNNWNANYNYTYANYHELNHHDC
Outline: as §1

ELF4 = ELF4 (Homo sapiens, UniProt Q99607 1-663); conditions: protein: recombinant; tags: N-terminal GST; dsDNA, one strand shown
Outline: as §1

ELK4 = target: T3, ELK4 (Homo sapiens, UniProt P28324-2 1-405); conditions: protein: recombinant; tags: N-terminal GST; dsDNA, one strand shown
T3 sequence: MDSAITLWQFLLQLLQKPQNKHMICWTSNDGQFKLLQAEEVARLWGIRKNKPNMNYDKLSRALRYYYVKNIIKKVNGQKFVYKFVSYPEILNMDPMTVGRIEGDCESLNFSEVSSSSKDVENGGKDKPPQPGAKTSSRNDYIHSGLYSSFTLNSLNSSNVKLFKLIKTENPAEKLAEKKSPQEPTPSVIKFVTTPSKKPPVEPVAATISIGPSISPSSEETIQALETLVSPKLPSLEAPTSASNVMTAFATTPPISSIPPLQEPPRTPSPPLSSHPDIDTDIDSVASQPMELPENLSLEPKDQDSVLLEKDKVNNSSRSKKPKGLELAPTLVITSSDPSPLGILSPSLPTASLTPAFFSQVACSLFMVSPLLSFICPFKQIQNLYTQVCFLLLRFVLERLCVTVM
Outline: as §1

ETV2 = target: T4, ETV2 (Homo sapiens, UniProt O00321 1-342); conditions: protein: recombinant; tags: N-terminal GST; dsDNA, one strand shown
T4 sequence: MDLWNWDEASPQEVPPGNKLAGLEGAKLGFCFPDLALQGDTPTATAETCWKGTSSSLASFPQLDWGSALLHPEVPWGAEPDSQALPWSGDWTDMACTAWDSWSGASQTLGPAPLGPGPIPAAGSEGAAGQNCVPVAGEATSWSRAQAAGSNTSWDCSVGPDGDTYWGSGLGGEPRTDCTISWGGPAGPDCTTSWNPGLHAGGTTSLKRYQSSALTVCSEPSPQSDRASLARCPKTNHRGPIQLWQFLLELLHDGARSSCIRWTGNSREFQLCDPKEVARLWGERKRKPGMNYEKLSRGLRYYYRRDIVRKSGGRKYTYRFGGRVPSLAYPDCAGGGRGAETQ
Outline: as §1

ELF3 = target: T5, ELF3 (Homo sapiens, UniProt P78545 1-371); conditions: protein: recombinant; tags: N-terminal GST; dsDNA, one strand shown
T5 sequence: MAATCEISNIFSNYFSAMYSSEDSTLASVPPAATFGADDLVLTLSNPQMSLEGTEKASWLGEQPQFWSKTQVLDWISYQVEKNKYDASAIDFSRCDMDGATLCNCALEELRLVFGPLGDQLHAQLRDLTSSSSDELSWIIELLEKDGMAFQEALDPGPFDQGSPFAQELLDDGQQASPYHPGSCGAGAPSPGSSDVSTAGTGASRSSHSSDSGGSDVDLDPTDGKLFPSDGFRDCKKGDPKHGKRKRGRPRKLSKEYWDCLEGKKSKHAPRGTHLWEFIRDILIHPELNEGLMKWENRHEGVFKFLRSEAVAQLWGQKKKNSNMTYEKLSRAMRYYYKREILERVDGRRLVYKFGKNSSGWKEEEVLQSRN
Outline: as §1

CRX = CRX (Homo sapiens, UniProt O43186 1-299); conditions: protein: recombinant; tags: N-terminal GST; dsDNA, one strand shown
Outline: as §1

ETV1 = ETV1 (Homo sapiens, UniProt P50549 1-477); conditions: protein: recombinant; tags: N-terminal GST; dsDNA, one strand shown
Outline: as §1

ERF = target: T6, ERF (Homo sapiens, UniProt P50548 1-548); conditions: protein: recombinant; tags: N-terminal GST; dsDNA, one strand shown
T6 sequence: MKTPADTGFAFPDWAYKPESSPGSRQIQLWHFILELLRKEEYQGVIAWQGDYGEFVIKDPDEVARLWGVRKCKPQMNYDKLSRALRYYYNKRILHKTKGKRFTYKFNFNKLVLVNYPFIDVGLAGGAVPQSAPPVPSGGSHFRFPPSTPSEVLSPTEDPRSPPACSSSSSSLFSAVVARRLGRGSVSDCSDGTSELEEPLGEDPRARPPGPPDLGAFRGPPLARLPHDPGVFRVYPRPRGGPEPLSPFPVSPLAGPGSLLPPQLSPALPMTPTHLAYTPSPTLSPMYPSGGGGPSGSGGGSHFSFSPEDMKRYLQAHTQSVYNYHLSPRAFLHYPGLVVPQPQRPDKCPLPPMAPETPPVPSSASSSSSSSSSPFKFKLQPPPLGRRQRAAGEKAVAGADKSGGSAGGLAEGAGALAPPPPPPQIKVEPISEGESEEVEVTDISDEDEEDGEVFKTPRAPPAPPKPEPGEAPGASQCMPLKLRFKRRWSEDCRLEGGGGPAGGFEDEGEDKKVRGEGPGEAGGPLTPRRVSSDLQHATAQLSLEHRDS
Outline: as §1

ETV3L = target: T7, ETV3L (Homo sapiens, UniProt Q6ZN32 1-361); conditions: protein: recombinant; tags: N-terminal GST; dsDNA, one strand shown
T7 sequence: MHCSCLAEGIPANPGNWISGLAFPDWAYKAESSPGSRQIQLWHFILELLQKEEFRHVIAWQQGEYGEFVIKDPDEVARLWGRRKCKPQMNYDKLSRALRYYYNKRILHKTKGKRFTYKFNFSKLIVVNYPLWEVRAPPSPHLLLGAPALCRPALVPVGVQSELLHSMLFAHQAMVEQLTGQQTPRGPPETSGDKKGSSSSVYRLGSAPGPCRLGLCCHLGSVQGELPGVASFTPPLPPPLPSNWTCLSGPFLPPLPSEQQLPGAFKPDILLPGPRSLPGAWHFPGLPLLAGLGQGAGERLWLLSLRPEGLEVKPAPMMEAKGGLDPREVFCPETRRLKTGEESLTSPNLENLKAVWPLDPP
Outline: as §1

ETS2 = target: T8, ETS2 (Homo sapiens, UniProt P15036 1-469); conditions: protein: recombinant; tags: N-terminal GST; dsDNA, one strand shown
T8 sequence: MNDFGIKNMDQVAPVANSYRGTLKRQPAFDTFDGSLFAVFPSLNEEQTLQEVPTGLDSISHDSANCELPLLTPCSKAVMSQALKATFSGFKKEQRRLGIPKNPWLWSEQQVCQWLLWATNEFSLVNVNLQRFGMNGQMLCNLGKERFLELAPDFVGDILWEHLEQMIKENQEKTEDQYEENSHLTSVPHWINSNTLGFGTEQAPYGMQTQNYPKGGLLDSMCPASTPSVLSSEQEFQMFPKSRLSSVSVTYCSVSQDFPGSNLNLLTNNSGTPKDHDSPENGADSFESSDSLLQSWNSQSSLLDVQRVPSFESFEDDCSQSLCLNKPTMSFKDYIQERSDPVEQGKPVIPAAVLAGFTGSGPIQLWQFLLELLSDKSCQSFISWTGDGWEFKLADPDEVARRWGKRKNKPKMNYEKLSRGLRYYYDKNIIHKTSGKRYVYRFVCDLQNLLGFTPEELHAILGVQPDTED
Outline: as §1

SPDEF = target: T9, SPDEF (Homo sapiens, UniProt O95238 1-335); conditions: protein: recombinant; tags: N-terminal GST; dsDNA, one strand shown
T9 sequence: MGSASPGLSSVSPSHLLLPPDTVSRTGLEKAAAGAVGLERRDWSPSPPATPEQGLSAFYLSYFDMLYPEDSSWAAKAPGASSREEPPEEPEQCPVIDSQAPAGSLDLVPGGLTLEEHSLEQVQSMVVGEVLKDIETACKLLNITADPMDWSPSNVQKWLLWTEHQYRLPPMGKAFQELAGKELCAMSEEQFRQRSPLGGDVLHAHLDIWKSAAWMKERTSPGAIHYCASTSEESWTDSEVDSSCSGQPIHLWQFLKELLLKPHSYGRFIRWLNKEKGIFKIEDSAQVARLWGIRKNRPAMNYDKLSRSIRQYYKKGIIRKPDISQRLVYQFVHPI
Outline: as §1

ETV7 = target: T10, ETV7 (Homo sapiens, UniProt Q9Y603 1-341); conditions: protein: recombinant; tags: N-terminal GST; dsDNA, one strand shown
T10 sequence: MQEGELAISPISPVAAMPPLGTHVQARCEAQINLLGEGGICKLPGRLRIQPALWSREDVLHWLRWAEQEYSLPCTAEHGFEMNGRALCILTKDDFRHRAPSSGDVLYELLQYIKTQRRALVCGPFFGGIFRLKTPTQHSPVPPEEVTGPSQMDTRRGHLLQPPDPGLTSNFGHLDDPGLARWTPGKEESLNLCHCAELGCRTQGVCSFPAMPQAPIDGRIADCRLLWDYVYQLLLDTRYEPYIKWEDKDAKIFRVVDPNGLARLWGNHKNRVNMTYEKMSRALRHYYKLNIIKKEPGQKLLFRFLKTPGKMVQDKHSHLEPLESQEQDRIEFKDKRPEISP
Outline: as §1

ELF5 = target: T11, ELF5 (Homo sapiens, UniProt Q9UKW6-2 1-255); conditions: protein: recombinant; tags: N-terminal GST; dsDNA, one strand shown
T11 sequence: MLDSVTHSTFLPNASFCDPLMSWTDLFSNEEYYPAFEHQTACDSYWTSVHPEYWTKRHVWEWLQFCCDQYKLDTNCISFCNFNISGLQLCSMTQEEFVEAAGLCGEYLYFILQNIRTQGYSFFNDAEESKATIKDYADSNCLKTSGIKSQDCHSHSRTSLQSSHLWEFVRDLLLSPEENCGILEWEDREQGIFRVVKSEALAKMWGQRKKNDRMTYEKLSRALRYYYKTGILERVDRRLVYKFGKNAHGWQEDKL
Outline: as §1

ETV3 = target: T12, ETV3 (Homo sapiens, UniProt P41162-2 1-143); conditions: protein: recombinant; tags: N-terminal GST; dsDNA, one strand shown
T12 sequence: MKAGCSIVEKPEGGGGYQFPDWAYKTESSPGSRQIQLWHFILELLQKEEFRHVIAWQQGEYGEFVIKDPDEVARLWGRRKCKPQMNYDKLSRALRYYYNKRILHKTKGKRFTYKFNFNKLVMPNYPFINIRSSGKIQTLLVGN
Outline: as §1

ETV6 = ETV6 (Homo sapiens, UniProt P41212 1-452); conditions: protein: recombinant; tags: N-terminal GST; dsDNA, one strand shown
Outline: as §1

Sequence of ETV5 (P41161 whole entry): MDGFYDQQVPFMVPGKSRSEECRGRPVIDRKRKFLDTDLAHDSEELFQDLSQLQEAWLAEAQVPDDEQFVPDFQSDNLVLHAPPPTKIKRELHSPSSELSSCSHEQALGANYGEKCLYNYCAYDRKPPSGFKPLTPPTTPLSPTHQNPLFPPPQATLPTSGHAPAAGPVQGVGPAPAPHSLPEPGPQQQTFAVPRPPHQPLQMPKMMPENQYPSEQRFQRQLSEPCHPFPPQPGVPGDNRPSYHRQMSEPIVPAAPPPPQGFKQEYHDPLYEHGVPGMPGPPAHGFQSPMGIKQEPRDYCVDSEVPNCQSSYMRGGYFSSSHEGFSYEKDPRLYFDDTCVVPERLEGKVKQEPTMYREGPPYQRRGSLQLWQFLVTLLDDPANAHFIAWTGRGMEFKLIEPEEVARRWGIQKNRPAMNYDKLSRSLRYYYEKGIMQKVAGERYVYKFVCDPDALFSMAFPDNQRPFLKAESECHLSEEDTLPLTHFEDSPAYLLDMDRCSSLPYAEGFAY
Sequence of ETV6 (P41212 whole entry): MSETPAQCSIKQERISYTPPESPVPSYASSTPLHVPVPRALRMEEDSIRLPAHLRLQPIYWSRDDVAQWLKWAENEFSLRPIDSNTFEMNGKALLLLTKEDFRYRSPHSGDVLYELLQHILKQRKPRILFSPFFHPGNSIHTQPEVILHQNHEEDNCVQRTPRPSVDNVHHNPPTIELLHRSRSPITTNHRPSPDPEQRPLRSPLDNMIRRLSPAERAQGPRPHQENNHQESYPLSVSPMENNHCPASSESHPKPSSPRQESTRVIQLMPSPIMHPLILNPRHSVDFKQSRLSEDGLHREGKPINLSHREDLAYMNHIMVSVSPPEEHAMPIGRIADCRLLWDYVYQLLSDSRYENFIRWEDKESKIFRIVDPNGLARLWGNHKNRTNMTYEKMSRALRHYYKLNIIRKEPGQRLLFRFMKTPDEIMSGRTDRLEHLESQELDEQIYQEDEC
Sequence of HSF1 (Q00613 whole entry): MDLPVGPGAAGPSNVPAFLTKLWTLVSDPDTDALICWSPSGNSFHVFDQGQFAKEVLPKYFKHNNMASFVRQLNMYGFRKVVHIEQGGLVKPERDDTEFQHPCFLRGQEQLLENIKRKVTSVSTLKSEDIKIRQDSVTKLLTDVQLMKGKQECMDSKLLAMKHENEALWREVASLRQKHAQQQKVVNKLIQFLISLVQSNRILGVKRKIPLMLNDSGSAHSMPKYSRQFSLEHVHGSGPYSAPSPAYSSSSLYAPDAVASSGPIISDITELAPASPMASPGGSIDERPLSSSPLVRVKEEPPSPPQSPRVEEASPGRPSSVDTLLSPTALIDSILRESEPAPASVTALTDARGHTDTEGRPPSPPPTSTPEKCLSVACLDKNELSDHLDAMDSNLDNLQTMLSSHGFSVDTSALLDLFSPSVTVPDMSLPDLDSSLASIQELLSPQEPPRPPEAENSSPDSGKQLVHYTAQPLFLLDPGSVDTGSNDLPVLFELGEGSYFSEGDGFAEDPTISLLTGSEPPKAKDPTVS
Sequence of CRX (O43186 whole entry): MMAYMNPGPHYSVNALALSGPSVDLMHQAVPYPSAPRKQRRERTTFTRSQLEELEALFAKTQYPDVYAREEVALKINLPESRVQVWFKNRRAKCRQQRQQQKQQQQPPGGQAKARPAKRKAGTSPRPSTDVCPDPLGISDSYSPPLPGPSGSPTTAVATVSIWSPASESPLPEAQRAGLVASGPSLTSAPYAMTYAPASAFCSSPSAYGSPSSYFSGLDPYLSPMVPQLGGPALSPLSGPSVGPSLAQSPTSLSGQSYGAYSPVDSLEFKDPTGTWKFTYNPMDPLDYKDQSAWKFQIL
Sequence of ETV1 (P50549 whole entry): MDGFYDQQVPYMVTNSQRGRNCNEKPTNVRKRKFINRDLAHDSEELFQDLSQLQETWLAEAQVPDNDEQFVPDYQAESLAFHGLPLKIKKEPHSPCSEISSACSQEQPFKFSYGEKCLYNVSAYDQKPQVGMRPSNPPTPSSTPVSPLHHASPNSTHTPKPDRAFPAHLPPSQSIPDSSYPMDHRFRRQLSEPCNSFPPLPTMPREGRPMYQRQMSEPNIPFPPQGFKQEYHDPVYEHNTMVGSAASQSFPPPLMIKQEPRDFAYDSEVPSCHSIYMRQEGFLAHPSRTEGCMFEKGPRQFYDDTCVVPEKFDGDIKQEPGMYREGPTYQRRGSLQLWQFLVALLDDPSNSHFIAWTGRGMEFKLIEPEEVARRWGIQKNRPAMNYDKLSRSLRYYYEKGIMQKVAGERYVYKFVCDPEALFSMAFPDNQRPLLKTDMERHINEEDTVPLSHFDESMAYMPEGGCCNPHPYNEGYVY
Sequence of ELF4 (Q99607 whole entry): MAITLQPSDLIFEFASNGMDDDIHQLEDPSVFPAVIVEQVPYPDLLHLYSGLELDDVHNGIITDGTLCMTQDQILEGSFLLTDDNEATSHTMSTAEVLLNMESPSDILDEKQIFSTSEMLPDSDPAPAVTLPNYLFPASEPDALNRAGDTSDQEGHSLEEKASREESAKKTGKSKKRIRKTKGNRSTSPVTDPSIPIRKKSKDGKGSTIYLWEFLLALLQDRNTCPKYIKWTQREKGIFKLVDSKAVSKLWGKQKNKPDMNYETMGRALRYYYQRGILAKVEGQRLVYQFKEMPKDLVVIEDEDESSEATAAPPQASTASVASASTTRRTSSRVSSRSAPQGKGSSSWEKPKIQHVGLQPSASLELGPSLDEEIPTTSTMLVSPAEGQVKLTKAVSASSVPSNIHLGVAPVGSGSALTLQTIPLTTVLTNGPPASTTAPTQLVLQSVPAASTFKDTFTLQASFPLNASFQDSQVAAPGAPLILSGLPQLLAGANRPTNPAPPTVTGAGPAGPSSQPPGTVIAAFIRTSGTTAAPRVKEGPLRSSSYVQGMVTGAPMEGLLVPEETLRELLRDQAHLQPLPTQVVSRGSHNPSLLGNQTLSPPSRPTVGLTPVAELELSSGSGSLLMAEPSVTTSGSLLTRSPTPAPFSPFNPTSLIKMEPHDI

## CTCTGG
FEV
  binding signal: 1.33 fold enrichment (6-mer frequency, TF over GST control)
ETV5
  binding signal: 1.32 fold enrichment (6-mer frequency, TF over GST control)
HSF1
  binding signal: 1.81 fold enrichment (6-mer frequency, TF over GST control)
SPIC
  binding signal: 1.25 fold enrichment (6-mer frequency, TF over GST control)
ELF4
  binding signal: 1.36 fold enrichment (6-mer frequency, TF over GST control)
ELK4
  binding signal: 1.23 fold enrichment (6-mer frequency, TF over GST control)
ETV2
  binding signal: 1.09 fold enrichment (6-mer frequency, TF over GST control)
ELF3
  binding signal: 1.37 fold enrichment (6-mer frequency, TF over GST control)
CRX
  binding signal: 1.35 fold enrichment (6-mer frequency, TF over GST control)
ETV1
  binding signal: 1.22 fold enrichment (6-mer frequency, TF over GST control)
ERF
  binding signal: 1.36 fold enrichment (6-mer frequency, TF over GST control)
ETV3L
  binding signal: 1.45 fold enrichment (6-mer frequency, TF over GST control)
ETS2
  binding signal: 1.19 fold enrichment (6-mer frequency, TF over GST control)
SPDEF
  binding signal: 1.19 fold enrichment (6-mer frequency, TF over GST control)
ETV7
  binding signal: 1.33 fold enrichment (6-mer frequency, TF over GST control)
ELF5
  binding signal: 1.21 fold enrichment (6-mer frequency, TF over GST control)
ETV3
  binding signal: 1.31 fold enrichment (6-mer frequency, TF over GST control)
ETV6
  binding signal: 1.39 fold enrichment (6-mer frequency, TF over GST control)
